# HT1080NT lethal – qHTS for induction of synthetic lethality in tumor cells producing 2HG: qHTS for the HT-1080-NT fibrosarcoma cell line; HT-1080-NT fibrosarcoma viability, CellTiter-Glo ATP luminescence, 48 h; Potency, µM (highest dose often 46.1 µM), without a hit: at the top dose activity, negative = less viability, usual class: cytotoxic; actives 1.6% (n = 360,000); AID 686970, 2013;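 note: NT is the 2HG producing partner of a matched IDH1 knockdown line; potency is the fitted concentration of half-maximal effect; 0% = DMSO-treated cells and -100% = media-only wells without cells; nearly all actives have a fitted effect of over 55% in size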
#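 Fibrosarcoma NT cells, 750 per well in 5% FBS RPMI, were exposed to compound for 48 hours. Viability: CellTiter-Glo luminescence.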
# DT40 TDP1 CPT – qHTS for Inhibitors of human tyrosyl-DNA phosphodiesterase 1 (TDP1): qHTS in cells in presence of CPT. chicken DT40 Tdp1-/-;hTDP1 cells + 20 nM CPT, ATP luminescence, 48 h. actives 12% (n = 420,000). Potency, µM (titrated, usually from 46.2 µM), without a hit: top-dose activity change, negative = growth inhibition, actives largely listed as inhibitors; note: potency is the fitted concentration of half-maximal effect; nearly all actives have a fitted effect of over 55% in size
#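 Cell growth measured by CellTiter-Glo luminescence after a minimum 48 h, 37 C compound exposure with 20 nM CPT in Tdp1-knockout DT40 cells stably expressing hTDP1, seeded 400/well; qHTS titration format.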
# IL1B secr inh – qHTS for Inhibitors of Inflammasome Signaling: IL-1-beta AlphaLISA Primary Screen. activity change, % at 57.5 µM. THP-1 LPS/ATP IL-1B secretion, AlphaLISA, 16 h; active compounds read low. actives 4.7% (n = 360,000); in the data active = activity change below about -50%; inconclusive = mostly about -30% to -49%
#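 Secreted IL-1B measured by AlphaLISA bead assay after 16 h compound exposure of THP-1 cells; compounds (final up to 57.5 uM) added 1 h before LPS (250 ng/mL) and ATP (1.25 mM) stimulation; lower signal means less secretion.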
# DT40 TDP1 no CPT – qHTS for Inhibitors of human tyrosyl-DNA phosphodiesterase 1 (TDP1): qHTS in cells in absence of CPT. DT40 Tdp1-/- hTDP1 cells, no CPT, ATP luminescence, 48 h. AID 686978, 2013. actives 15% (n = 420,000). Potency, µM (series often up to 46.2 µM), inactives show at the top dose activity change, negative = growth inhibition, hits mostly inhibitors; note: potency is the fitted concentration of half-maximal effect; nearly all actives have a fitted effect of over 55% in size
#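 Luminescent ATP content (CellTiter-Glo) served as the growth readout. Knockout chicken DT40 cells expressing human TDP1 were exposed to compounds without camptothecin for a minimum 48 hr at 37 °C.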
# HT1080 IDH1KD tx – qHTS for induction of synthetic lethality in tumor cells producing 2HG: qHTS for the HT-1080-IDH1KD cell line | HT-1080 IDH1 knockdown viability, ATP luminescence, 48 h | Potency, µM (highest dose often 46.1 µM), without a hit: top-dose activity, negative = toxicity, actives largely listed as cytotoxic | actives 2% (n = 360,000) | AID 686971, 2013;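 note: potency is the fitted concentration of half-maximal effect; 0% = DMSO wells and -100% = cell-free medium wells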
#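 CellTiter-Glo luminescence after 48 h compound exposure at 37 degrees C of IDH1-knockdown HT-1080 cells in 5% FBS RPMI. %Activity scaled between DMSO wells and cell-free media wells, with curves fitted and assigned curve classes.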
# * = called active by the depositor; u = inconclusive; x = no result shown; [ ] = dose if it differs, or a comment. An excerpt weighted towards active compounds, which were near 19% of everything screened. Unless noted, calls come from the whole dose curve; as a rule, active = well fitted curve in the direction sought with a large enough effect; inconclusive = small, poorly fitted or top-dose-only effect, or another doubt; inactive = no such curve, though single readings can be large; an effect the other way counts as inactive or inconclusive. Unless noted, % is set by controls: 0 for no effect and ±100 for the full control effect.
SMILES,HT1080NT lethal,DT40 TDP1 CPT,IL1B secr inh,DT40 TDP1 no CPT,HT1080 IDH1KD tx
CC(C)(C)OC(=O)N1CCC(C(=O)Nc2cccc(C(=O)N3CCCC3)c2)CC1,13%,-15%,4,-11%,12%
CCOC(=O)c1csc(NC(=O)COc2ccc(Cl)cc2Cl)n1,0%,-14%,-5,-29%,-2%
CCOC(=O)C1=C(C)N(C)C(=O)NC1c1cccc2ccccc12 (stereo unspecified),u,u,51,26µM*,-11%
CCOc1ccc(OCCC(=O)OCC(=O)NC2CCCCC2)cc1,-1%,-7%,4,-3%,-1%
CC1CCN(S(=O)(=O)c2ccc(NC(=O)Cn3nnc(-c4ccccc4)n3)cc2)CC1,u,u,-3,u,u
Cc1nnc2ccc(-c3cccc(NC(=O)c4ccc(Br)o4)c3)nn12,u,u,-65*,23µM*,-7%
O=C(CN1C(=O)c2ccccc2C1=O)NC1CCS(=O)(=O)C1 (stereo unspecified),7%,-6%,-12,0%,4%
CN1CCC(N(C)C(=O)COc2ccccc2Cl)CC1,4%,1%,25,-12%,13%
CCCCn1c(N)c(N(CC(C)C)C(=O)C2CCN(S(=O)(=O)c3ccc(C)cc3)CC2)c(=O)[nH]c1=O,0%,-14%,0,-18%,1%
CCN1CCN(c2ccc(S(=O)(=O)N3CCOCC3)cc2NC(=O)c2ccc(Cl)cc2Cl)CC1,-2%,u,-17,21µM*,-13%
COc1ccc(-c2c[n+]3c4n2CCCCC4=C(c2ccccc2)C3)cc1,-1%,3.3µM*,u,5.2µM*,-16%
O=C(N/N=C\c1ccc(-c2ccccc2[N+](=O)[O-])o1)C1COc2ccccc2O1 (stereo unspecified),9%,0%,14,-12%,8%
CCOC(=O)c1cc(-c2ccccc2)n(CCC(=O)N2CCN(c3ccc(OC)cc3)CC2)c1C,-6%,15µM*,-60*,23µM*,-9%
CCOC(=O)C1CCCC12Nc1cccc3cccc(c13)N2 (stereo unspecified),-12%,18µM*,-11,15µM*,-18%
CC1CC(C)CN(C(=O)COC(=O)CCc2nc3ccccc3c(=O)[nH]2)C1 (stereo unspecified),3%,-23%,33,0%,-3%
COc1ccc(CC(=O)N/N=C/c2c(C)n(C)c3ccccc23)cc1OC,u,9.2µM*,33,9.2µM*,13µM*
CCC(C)(C)n1nnnc1CN1CCN(C(c2ccccc2)c2ccccc2)CC1,u,u,11,21µM*,-3%
COc1ccccc1CNC(=O)CCn1c(=O)c2ccccc2n(CC(=O)Nc2cc(Cl)ccc2C)c1=O,x,-28%,x,u,x
Cc1ccc(N(C(=O)CCl)C(C(=O)NC2CCCCC2)c2cccnc2)cc1C (stereo unspecified),1.6µM*,1.8µM*,-100*,1.6µM*,1.6µM*
Cc1ccc(-c2nn(-c3ccccc3)cc2C(=O)N2CCN(C3CCS(=O)(=O)C3)CC2)cc1 (stereo unspecified),4%,-13%,-9,17%,-9%
COCCNC(=O)C1CCCN(C(=O)c2ccnc(Cl)c2)CC1 (stereo unspecified),u,-11%,-62*,-16%,u
O=C(C1CCN(S(=O)(=O)c2cccc3nsnc23)CC1)N1CCn2c1nc1ccccc12,0%,u,17,16µM*,-6%
O=C(C[n+]1ccncc1)c1ccc2ccccc2c1,x,-14%,x,u,x
CC(C)CN1CCCC2(CCN(C(=O)c3cccn3C)CC2)C1,x,-3%,x,-3%,x
CCOc1ccc(Br)cc1C1=CC(=O)C[C@H](c2ccc(OC)cc2)C1,u,4.6µM*,68,2.9µM*,5.8µM*
SMILES,HT1080NT lethal,DT40 TDP1 CPT,IL1B secr inh,DT40 TDP1 no CPT,HT1080 IDH1KD tx
CC(NC(=O)CCC1COc2ccccc2O1)c1ccccc1 (stereo unspecified),10%,-1%,-16,-3%,6%
COc1ccc(/C=N/NC(=O)c2ccccc2OCc2ccccc2)c(OC)c1,0%,u,-10,18µM*,-3%
COc1ccc(/C(C)=N/NC(=O)c2ccncc2)cc1,7%,11%,19,11%,8%
COC(=O)c1sccc1S(=O)(=O)N1CCN(c2ccccc2)CC1,x,-27%,x,-27%,x
Cc1ccc(CCNC(=O)CCCn2nc(C)c3c(C)n(-c4ccccc4)nc3c2=O)cc1,x,21µM*,x,21µM*,x
Cc1oc2ncn(C)c(=O)c2c1C(=O)N1CCN(c2ccccc2F)CC1,x,28%,x,-4%,x
C#CCOc1ccccc1/C=N/NC(=O)c1ccccc1OCc1ccccc1,-19%,u,-5,21µM*,-24%
CCCCC[n+]1ccn(C2=C([O-])c3ccccc3C(=O)/C2=N\S(=O)(=O)c2ccc(Cl)cc2)c1,0%,4.6µM*,107,2.9µM*,0%
Cc1ccc(C(=O)N2CCc3cc(CNC(=O)COc4ccccc4)ccc32)cc1,x,13µM*,x,12µM*,x
Cc1cc(NC(=O)COC(=O)C2CC2)ccc1Br,2%,-22%,-20,29%,-9%
O=C(Nc1ccncc1)C1CCN(S(=O)(=O)c2ccc(Cl)cc2)CC1,-7%,23µM*,12,16µM*,-1%
CCCCOC(=O)C1[C@H]2C(=O)N(c3ccccc3CC)C[C@]23C=C[C@H]1O3 (stereo partly specified),7%,1%,20,-4%,5%
CC1C/C(=C\c2cccnc2)C(=O)/C(=C/c2cccnc2)C1 (stereo unspecified),u,0.82µM*,-101*,0.73µM*,2.9µM*
CC1CCN(C(=S)c2cn(Cc3cccc(F)c3)c3ccccc23)CC1,-17%,-21%,-6,u,-11%
CCc1cccc(NC(=O)C2CCCN(S(=O)(=O)c3cccs3)C2)c1 (stereo unspecified),u,16µM*,-16,13µM*,-27%
Cc1ccc(C(=O)N(CC(=O)NC2CCCCC2)c2ccccc2F)s1,-2%,2%,2,-33%,-1%
N#Cc1ccc(CN2CC[C@@]3(CCCN(C(=O)c4cccc(F)c4)C3)C2)cc1,x,-1%,x,u,x
Cc1cccc(C)c1OC(=O)CSc1nnc(-c2ccccc2O)o1,-5%,-29%,-15,-3%,u
COc1ccccc1N(C)S(=O)(=O)c1ccc(C(=O)NCC(C)C)cc1,5%,-20%,16,u,4%
CCC1CCCCN1CCCNC(=O)c1cn(CC(C)C)c(=O)c2cc(OC)c(OC)cc12 (stereo unspecified),-14%,1%,u,1.8µM*,-28%
COc1ccccc1CNC(=O)CCCn1c(=O)c2ccccc2n(Cc2ccc(F)cc2)c1=O,x,16µM*,x,u,x
CCc1ccc2oc(-c3ccc(C)c(NC(=O)COc4ccccc4Cl)c3)nc2c1,x,-9%,x,u,x

# High-throughput results deposited in PubChem BioAssay by National Center for Advancing Translational Sciences (NCATS).
